The structures appear in SMILES notation. Several values for one entry are separate records, joined by “and”; a condition that tells them apart may be missing. Identical values can stand only once.

The experiment relates to H9c2. As to the kind of experiment: cardiomyocyte survival under oxidative or metabolic stress – cell-based, panel, H9c2 and HL-1, ATP luminescence, set 2, SAR follow-up (AID 651871).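 Further: cells exposed to stressor for 2 h before ATP readout; reference of the scale not given here.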 The following applies: H9c2/HL-1 cardiomyocytes, 2-deoxyglucose stress, with 2-deoxyglucose; run 2, at 79 µM (top of the series).
With `COc1ccc2c(c1OC)C(=O)N1c3ccccc3C(=O)N(Cc3cccc(Cl)c3Cl)C21` (stereo not drawn), the activity (protection/inhibition) is 53% and 81.7% and -4.06%.

For the molecule `COc1ccc2nc(-c3cc(OC)c(OC)c(OC)c3)cc(C(=O)NCC(=O)Nc3ccc(C(C)=O)cc3)c2c1`, the activity (protection/inhibition) came out at 82.4%.

Consider `CCOC(=O)c1cccc(NC(=O)CNC(=O)c2cc(-c3cc(OC)c(OC)c(OC)c3)nc3ccccc23)c1`, for which the activity (protection/inhibition) came out at 78.5%.

These data come from PubChem BioAssay AID651871 (Sanford-Burnham Center for Chemical Genomics, 2012).
